Sampled rows, rich in hits. Any-hit rate of the full collection: about 3.8%.
HT1080 IDH1KD tx – HT-1080 IDH1 knockdown cell toxicity (counter line); HT-1080 IDH1 knockdown viability, ATP luminescence, 48 h; Potency, µM (titrated, usually from 46.1 µM), inactives show at the top dose activity, negative = toxicity, most hits filed as cytotoxic; 360,000 compounds, 2% hits;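 further: 0% = DMSO wells and -100% = cell-free medium wells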
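After a 2 h attachment period, IDH1KD HT-1080 cells took pin-transferred compound for 48 h at 37 °C; ATP-based luminescence after 10 min room-temperature reagent incubation reported viability.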
S2 tox – viability counter-screen for ATXN expression inhibitors; S2 cells (HEK-293 line with an ATXN2-luciferase reporter) viability, CellTiter-Fluor protease fluorescence, 24 h; Potency, µM (titrated, usually from 56.7 µM), usual class: cytotoxic; 400,000 compounds, 0.49% hits; AID 651635; further: nearly all actives have a fitted effect of over 40% in size
TGFb SMAD3 inh – TGF-b pathway inhibition; HepG2 CAGA-GFP TGF-b/SMAD3 reporter, GFP fluorescence, 18 h; TGF-beta stimulated, 500 pg/mL final; Potency, µM (highest dose often 46.1 µM), for inactives: at the highest dose activity, negative = inhibition, usual class: inhibitors; 410,000 compounds, 1.2% hits; further: on the % scale 0 is the no-effect control and ±100 the full control effect; nearly all actives have a fitted effect of over 65% in size
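Using HEPG2 CAGA-GFP reporter cells at 1000 cells/well, we pinned test compounds, stimulated with recombinant TGF-beta (500 pg/mL final) and measured total well GFP after 18 h.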
HepG2 tox – HepG2 cytotoxicity, counter-screen for TGF-b inhibitors; AID 588856; Potency, µM (series often up to 46.1 µM), without a hit: at the top dose activity change, negative = cytotoxicity, hits mostly cytotoxic; HepG2 CAGA-GFP viability, ATP luminescence, 18 h; 410,000 compounds, 0.76% hits
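HepG2 CAGA-GFP cells (1000/well, DMEM with 1% FBS) received compound, then TGF-beta at 500 pg/mL final, and were incubated 18 hours at 37 degrees C. Viability was read by CellTiter-Glo luminescence. Media-only wells were set as complete cell-killing and DMSO as no toxicity.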
HT1080-NT tox – kills 2HG-producing HT-1080-NT fibrosarcoma cells; HT-1080-NT fibrosarcoma viability, CellTiter-Glo ATP luminescence, 48 h; Potency, µM (series often up to 46.1 µM), for the others: at the highest dose activity, negative = less viability, actives largely listed as cytotoxic; 360,000 compounds, 1.6% hits;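 further: NT is the 2HG producing partner of a matched IDH1 knockdown line; 0% = DMSO-treated cells and -100% = media-only wells without cells; nearly all actives have a fitted effect of over 55% in size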
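Luminescent CellTiter-Glo readout after 48 hours of compound exposure at 37 degrees C defined viability of HT-1080-NT cells. Activity was normalized to DMSO wells and cell-free media wells; concentration-response curves were fitted and assigned curve classes.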
ATXN2 expr inh – inhibitors of ATXN2 expression; HEK-293 ATXN2-luciferase reporter, luminescence, 24 h; Potency, µM (top dose mostly 57 µM), for inactives: at the highest dose activity change, negative = inhibition, actives largely listed as inhibitors; 360,000 compounds, 0.72% hits; AID 1745845; further: on the % scale 0 is the no-effect control and ±100 the full control effect; nearly all actives have a fitted effect of over 55% in size
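qHTS (up to 57 uM final) was run with 24 h compound exposure of reporter cells at 37 °C. Each well was multiplexed: SteadyGlo luminescence measured ATXN2-luciferase expression after a fluorogenic Gly-Phe-AFC viability readout (25 uM final).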
Starred values were filed as active, the others as inactive; i = inactive; ? = inconclusive; . = no result given; [ ] = remark or other dose. The call rests on the fitted dose curve; in most records, active means well fitted curve in the direction sought with a large enough effect; inconclusive means small, poorly fitted or top-dose-only effect, or another doubt; inactive means no such curve, though single readings can be large; an effect the other way counts as inactive or inconclusive. Potency means the concentration at half of the fitted maximal effect.

SMILES	HT1080 IDH1KD tx	S2 tox	TGFb SMAD3 inh	HepG2 tox	HT1080-NT tox	ATXN2 expr inh
Cn1c2ccccc2c2ccc3c(c21)C(=O)C=CC3=O	23%	6µM*	0%	-9%	13%	?
Cc1cc(C)nc(SC2=CS(=O)(=O)c3ccccc32)n1	?	?	3%	-37%	23µM*	?
Cc1cccc(-n2ncc3c(NCc4ccccc4)ncnc32)c1	18µM*	?	?	-21%	?	12%
CCS(=O)(=O)Nc1cccc(C2=NN(C(=O)c3ccco3)C(c3ccco3)C2)c1 (stereo not drawn)	?	?	-5%	-21%	?	-16%
COc1ccc(C(=O)c2c(C(F)(F)F)oc3c2C(=O)c2ccccc2C3=O)cc1	6.5µM*	22µM*	?	1.1µM*	7.3µM*	32µM*
COc1ccc(-c2cc(-c3cccs3)c(C#N)c(SCC(=O)NCc3ccco3)n2)cc1	2.3µM*	?	0%	-2%	2.9µM*	-30%
Cc1cc2[nH]c3ccccc3c2c(C)n1	?	i	?	-8%	-30%	?
COc1ccc2nc(Cl)cc(Cl)c2c1	19%	i	-4%	-48%	24%	5%
CCCCCCCCCCOC(=O)Cn1c(COc2ccccc2OC)[n+](C)c2ccccc21	21µM*	?	?	-100%	15µM*	?
C=C(C)CNC(=S)N/N=C/C1=CCC2CC1C2(C)C (stereo not drawn)	8%	i	?	-17%	4%	10%
Cc1ccc(NC(=O)COc2ccccc2C(N)=O)cc1S(=O)(=O)N1CCCCCC1	-22%	15µM*	?	-18%	-13%	?
O=C(N/N=C/c1ccc([N+](=O)[O-])o1)c1ccc2c(c1)OCO2	?	i	16µM*	11µM*	?	10µM*
O=C(NNC1=Nc2ccccc2SC1)c1ccc(F)cc1	?	i	-26%	-25%	-29%	-31%
COc1ccc(-n2nc(C(=O)Nc3ccc(C(C)=O)cc3)nc2-c2ccccc2)cc1	.	?	7%	-17%	.	-14%
COC(=O)Cc1c[nH]c2cccc(OCC(O)CN(Cc3ccc([N+](=O)[O-])cc3)C(C)(C)C)c12 (stereo not drawn)	-13%	i	-18%	-39%	1%	-27%
COc1ccccc1-c1cc(C(F)(F)F)nc(S(=O)(=O)CCCC(=O)NC(C)C)n1	5.8µM*	32µM*	?	-22%	5.8µM*	?
COc1cc2nc(N(C)C)c(CNCc3nonc3C)cc2c(OC)c1OC	.	i	.	.	.	.
CN(C)CCOCCOc1ccc(Cl)cc1C(C)(C)C	?	i	-23%	-28%	?	-27%
CC1=C(C(=O)Nc2ccc(C)cc2C)C(c2ccc(O)cc2)n2nnnc2N1 (stereo not drawn)	.	i	8%	-1%	.	-12%
CC(C)c1ccc(CN(Cc2ccco2)c2cnc(S(C)(=O)=O)nc2C(=O)Nc2ccc(F)cc2)cc1	.	i	?	-2%	.	14%
O=c1[nH]c2c(-c3nc(-c4ccc(Cl)cc4)cs3)c(O)cn2c2ccccc12	.	.	0%	-24%	.	.
Cc1ccccc1OCCCCn1c(CCNC(=O)C(C)(C)C)nc2ccccc21	.	?	16µM*	-86%	.	?
COc1ccc(/C=N/NC(=O)c2ccccc2[N+](=O)[O-])cc1CN1CCc2cc(OC)c(OC)cc2C1C (stereo not drawn)	0%	i	11%	-1%	-7%	-12%
CC(=O)c1c(C)[nH]c(C(=O)Nc2nc(-c3ccc(Cl)cc3)cs2)c1C	13%	i	-1%	16%	7%	?
COC(=O)[C@H](CCCN=C(N)N)NS(=O)(=O)c1ccc(C)cc1	.	.	.	.	.	1%
SMILES	HT1080 IDH1KD tx	S2 tox	TGFb SMAD3 inh	HepG2 tox	HT1080-NT tox	ATXN2 expr inh
COc1ccc(Nc2nc(N3CCCC3)c3ccccc3n2)cc1	-15%	?	?	-83%	2%	28µM*
Cc1ccc(C)c(S(=O)(=O)N2CCN(Cc3ccc(O)c4ncccc34)CC2)c1	?	i	?	5%	?	8.9µM*
COc1cccc(/C=C/c2ccc3ccccc3[n+]2C)c1OC	.	.	0%	-10%	.	.
Brc1ccc2c(c1)C(C1=NCCN1)c1ccccc1CS2 (stereo not drawn)	1µM*	?	-13%	-15%	0.82µM*	0%
Cc1ccc2nc(C3CCCCC3)c(Cc3cccc(F)c3)n2c1	?	?	?	-12%	?	?
COc1cc(-c2nc(C)cnc2C)cc2c1OCCN(C(=O)Cn1nc(-c3ccccc3)c3ccccc3c1=O)C2	.	i	.	.	.	.
CCn1ccc2c(OCC(=O)Nc3ccc(C)c(Cl)c3)cccc2c1=O	.	.	7.1µM*	-37%	.	?
CCOc1ccc2nc(NC(=O)c3ccco3)sc2c1	18µM*	i	-6%	-52%	21µM*	-29%
COc1cc(/C=C2/SC(=Nc3ccc(O)cc3)NC2=O)ccc1O	1.2µM*	?	-13%	-14%	0.65µM*	-4%
NC1CCC(Nc2nc(Nc3ccc(C(=O)N4CCCCC4)cc3)c3ncn(-c4cccc(F)c4)c3n2)CC1 (stereo not drawn)	.	.	.	.	.	32%
Cn1cc(-c2[nH]c3cc(NC(=O)[C@H](N)C4CCCCC4)cc4c3c2C=NNC4=O)cn1	.	.	.	.	.	1.1µM*
COc1ccc(-c2nc3ccc(Cl)cn3c2NC2CCCCC2)cc1SC1CCCCC1	16%	i	?	-25%	9%	5%
COc1ccc(CNC(=O)COc2ccc(F)cc2)cc1	6%	i	15%	7%	11%	2%
O=C(c1ccc2c(c1)OCO2)N(Cc1cc2cc3c(cc2nc1N1CCOCC1)CCC3)CC1CCCO1 (stereo not drawn)	.	i	.	.	.	.
COc1ccccc1N(CC(=O)N/N=C/c1c(O)ccc2ccccc12)S(C)(=O)=O	?	i	-20%	-1%	?	8.9µM*
COc1ccccc1CNC(=O)c1ccc(-c2nc(CS(=O)c3ccc(C)cc3)c(C)o2)cc1 (stereo not drawn)	.	i	12%	9%	.	-6%
COc1ccc(N2C(=S)NC3N2C(=S)NC3(C)c2ccccc2)cc1 (stereo not drawn)	12µM*	i	?	9%	16µM*	96%
CN(C)c1ccc(-c2nc3ccccc3n2C)cc1	11µM*	i	?	8.9µM*	?	?
CC(C)(C)n1ncc2c(=O)n(Cc3ccc(C#N)cc3F)cnc21	.	.	-8%	-8%	.	.
